From PubChem BioAssay (NCATS) come the findings set out here.

Records with an inconclusive call do not appear. Entries that show only a call come without a potency. A number with no mark means an inactive call. Calls of active or inactive are those of the source. The call rests on the fitted dose curve; in most records, active means well fitted inhibition curve with a large enough effect; inconclusive means small, poorly fitted or top-dose-only effect; inactive means flat fitted curve, though single readings scatter.

Assay [1] has as its target Calcium and integrin-binding protein 1 (Homo sapiens) (UniProt Q99828). The assay can be described thus: Primary qHTS for Identification of Calcium Integrin Binding Protein 1 (CIB1) Competitor (AID 1508620).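 Further: GST tagged CIB1 binding a fluorescein labelled alphaIIb integrin peptide tracer; top concentration of the series differs between compounds.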 The procedure, abridged:
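Fluorescence polarization competition: CIB1-GST (1 uM final) preincubated with compound 15 min at room temperature, then FITC-labeled alphaIIb peptide (100 nM final) added for another 15 min. Polarization read at Ex 480/Em 540.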

Assay [2] is described as follows: Primary qHTS for inhibitors of nuclear receptor binding SET domain protein 2 (NSD2) in an isogenic RCH-ACV NSD2 p.E1099K mutant (9B) (AID 1645876). Further: nearly all actives have a fitted effect of over 70% in size. Further: potency means the concentration at half of the fitted maximal effect. A general note: Quantitative high-throughput screening tests each substance at several concentrations.

Sequence of Calcium and integrin-binding protein 1 (Homo sapiens) (Q99828 whole entry, looked up): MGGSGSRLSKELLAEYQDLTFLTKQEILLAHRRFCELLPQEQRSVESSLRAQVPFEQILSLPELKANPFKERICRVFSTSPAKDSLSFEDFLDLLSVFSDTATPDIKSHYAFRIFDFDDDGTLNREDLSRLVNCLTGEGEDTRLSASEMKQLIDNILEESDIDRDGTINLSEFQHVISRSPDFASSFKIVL

With `CC1OC(OC2CCC3(C)C(CCC4(C)C3CC=C3C5CC(C)(C)CCC5(C(=O)OC5OC(CO)C(O)C(O)C5O)CCC34C(=O)O)C2(C)C)C(O)C(O)C1O` (configuration not stated), the Potency result in assay [1] and in assay [2] was “inactive” each time.

Regarding `CC12CCC(OC3OC(CO)C(O)C(OC4OC(CO)C(O)C(O)C4O)C3O)CC1CCC1C2CCC2(C)/C(=C3/COC(=O)C3)CCC12O` (configuration not stated), the Potency result in assay [1] and in assay [2] was “inactive” each time.

`COc1c/c(=C2\C=c3ccccc3=N2)[nH]/c1=C\c1[nH]c(C)cc1C`: in assay [1], the Potency result is “inactive”. Also, the Potency in assay [2] is 5.78 µM (active).

`C/C=C/C1=CC2=C(CO1)C(=O)C(C)(O)C(OC(=O)c1c(C)cc(OC)cc1O)C2` (configuration not stated): in assay [1], the Potency result is “inactive”. Besides, the Potency in assay [2] was 16 µM (active).

Consider `CC(C)C(=O)OC[C@H]1O[C@H](O[C@H]2O[C@H](CO)[C@@H](O)[C@H](O)[C@H]2O)[C@H](O)[C@@H](O)[C@@H]1O`, for which the Potency entry in assay [1] and in assay [2] was “inactive” each time.

Regarding `COc1cccc2cc3c(c(O[C@@H]4O[C@H](CO[C@@H]5O[C@H](CO)[C@@H](O)[C@H](O)[C@H]5O)[C@@H](O)[C@H](O)[C@H]4O)c12)C(C)OC3=O` (some centres not stated), the Potency entry in assay [1] and in assay [2] was “inactive” throughout.

With `COC(=O)C1=CO[C@@H](O[C@@H]2O[C@H](CO)[C@@H](O)[C@H](O)[C@H]2O)[C@@H]2C(CO)=CC[C@]12O`, the Potency result in assay [1] and in assay [2] was “inactive” throughout.

Take `CC1=C(CCC(C)O[C@@H]2O[C@H](CO)[C@@H](O)[C@H](O)[C@H]2O)C(C)(C)CCC1=O` (some centres not stated): the Potency result in assay [1] and in assay [2] was “inactive” in each case.

As for `COc1cc(C(=O)OC[C@H]2O[C@@H](Oc3ccccc3/C=C/C(=O)O)[C@H](O)[C@@H](O)[C@@H]2O)cc(OC)c1OC`, the Potency result in assay [1] and in assay [2] was “inactive” in each case.

On to `C[C@H]1O[C@@H](O[C@H]2CC[C@@]3(C)C(CC[C@]4(C)C3CC=C3C5CC(C)(C)CC[C@]5(C(=O)O)CC[C@]34C(=O)O)C2(C)C)[C@H](O)[C@@H](O)[C@@H]1O` (some centres not stated), for which the Potency entry in assay [1] and in assay [2] was “inactive” each time.

With `C[C@@H]1C(=O)OC[C@H]2C(C(=O)O)=C[C@@H]3CC(C)(C)C[C@]312`, the Potency result in assay [1] and in assay [2] was “inactive” each time.

As to `C/C=C/C=C/[C@@H]1O[C@](O)([C@H](CC)C(=O)NC/C=C/C=C(\C)[C@@H](OC)[C@@H](C)C2OC(/C=C/C=C/C=C(\C)C(=O)c3c(O)cc[nH]c3=O)[C@H](O)[C@@H]2O)[C@H](O)[C@H](O)C1(C)C` (some centres not stated), the Potency entry in assay [1] and in assay [2] was “inactive” in each case.

As to `C[C@]12C[C@@H](O)[C@@H]3C[C@@]1(O[C@@H]1O[C@H](CO)[C@@H](O)[C@H](O)[C@H]1O)[C@]3(COC(=O)c1ccccc1)C(=O)O2`, the Potency result in assay [1] and in assay [2] was “inactive” each time.

As to `O=C1NC(Cc2c[nH]c3ccccc23)C(=O)NC1Cc1cnc[nH]1` (configuration not stated), the Potency result in assay [1] and in assay [2] was “inactive” in each case.

In the case of `COC(=O)c1c(C)cc(OC(=O)c2c(C)cc(OC)cc2OC)cc1O[C@@H]1O[C@H](CO)[C@@H](O)[C@H](O)[C@H]1O`, the Potency result in assay [1] and in assay [2] was “inactive” throughout.

For the compound `C=C[C@@]12COC(=O)C(=C)C1[C@@H](O)[C@H](C(=C)C(=O)OC)[C@@H](OC(=O)C(=C)CO)C2` (some centres not stated), the Potency result in assay [1] was “inactive”. In assay [2], the Potency is 8.93 µM (active).

Take `O=C1NC(Cc2c[nH]c3ccccc23)C(=O)NC1Cc1c[nH]c2ccccc12` (configuration not stated): the Potency result in assay [1] and in assay [2] was “inactive” throughout.

In the case of `CC12CCC(C(OC3OC(COC4OCC(O)(CO)C4O)C(O)C(O)C3O)C1)C(C)(C)O2` (configuration not stated), the Potency entry in assay [1] and in assay [2] was “inactive” throughout.

As to `COc1ccc(CN2C(=O)C(=O)c3cc(S(=O)(=O)N4CCC[C@H]4COc4cccnc4)ccc32)cc1`, the Potency entry in assay [1] and in assay [2] was “inactive” throughout.

For the compound `c1cc(Nc2cc(C3CC3)[nH]n2)nc(Nc2ccc3nc[nH]c3c2)n1`, the Potency result in assay [1] is “inactive”. Moreover, in assay [2], the Potency is 0.417 µM (active).

On to `C=C1CC2C(C)(CCC(=O)O)C(C(C)(C)O)CCC2(C)C2C(=O)OC(C)(C(=O)OC)C(=O)C12C` (configuration not stated), for which the Potency entry in assay [1] and in assay [2] was “inactive” in each case.

`CC1(C)C2CC=C(COC3OC(COC4OCC(O)(CO)C4O)C(O)C(O)C3O)C1C2` (configuration not stated): the Potency result in assay [1] and in assay [2] was “inactive” in each case.

As to `C=C[C@H]1[C@H](O[C@@H]2O[C@H](CO)[C@@H](O)[C@H](O)[C@H]2O)OC=C(C(=O)OC)[C@H]1C[C@@H]1c2cc(O)c(O)cc2CCN1C(C)=O`, the Potency result in assay [1] and in assay [2] was “inactive” in each case.

Consider `C[C@@H]1C(=O)O[C@H]2[C@@H](O)C34[C@H]5C[C@@H](C(C)(C)C)C36[C@@H](OC(=O)[C@@H]6O)O[C@@]4(C(=O)O5)[C@@]12O` (some centres not stated), for which the Potency result in assay [1] and in assay [2] was “inactive” in each case.

As for `COC(=O)CCc1cc2ccoc2c(OC)c1O[C@@H]1O[C@H](CO)[C@@H](O)[C@H](O)[C@H]1O`, the Potency entry in assay [1] and in assay [2] was “inactive” each time.

`CO[C@H]1/C=C/C=C/C=C/C[C@H](OC(=O)[C@@H](C)NC(=O)C2CCCCC2)[C@H](C)[C@@H](O)/C(C)=C/CCc2cc(O)cc(c2)NC(=O)C1`: the Potency entry in assay [1] was “inactive”. The Potency in assay [2] was 0.342 µM (active).
